EBI2 antag: blocks human EBI2 receptor beta-arrestin signaling | P32249 | EBI2 beta-arrestin recruitment, luminescence, 7a,25-OHC stimulated | inhibition, % at 5 µM | 360,000 compounds, 0.81% hits | AID 651636; in the data active = inhibition above about 38%;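 note: enzyme fragment complementation signal reports receptor beta-arrestin coupling in cells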
Target sequence (P32249 whole entry, looked up, the tested form may be a part): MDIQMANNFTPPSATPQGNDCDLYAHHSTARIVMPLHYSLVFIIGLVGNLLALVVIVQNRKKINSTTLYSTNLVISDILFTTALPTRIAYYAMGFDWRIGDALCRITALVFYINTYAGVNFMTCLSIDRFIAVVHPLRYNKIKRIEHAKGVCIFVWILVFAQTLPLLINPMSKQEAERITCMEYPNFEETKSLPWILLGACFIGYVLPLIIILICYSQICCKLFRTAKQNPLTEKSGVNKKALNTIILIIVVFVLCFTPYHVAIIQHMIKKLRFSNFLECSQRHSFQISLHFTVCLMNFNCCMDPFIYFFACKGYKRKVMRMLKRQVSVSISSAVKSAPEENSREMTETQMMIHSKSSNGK
SKKanGAS inh: inhibitors of SKKanGAS S. pyogenes growth in kanamycin (SK-promoter or general growth effect) | BacTiter-Glo, 6 h | inhibition, % at 7.5 µM | 300,000 compounds, 1.3% hits | AID 1662;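 active = mean replicate score, as percent of positive control median, at least 50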;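 note: strain carries kanamycin resistance gene driven by streptokinase promoter and grows in 40 µg/ml kanamycin; loss of luminescence reflects streptokinase promoter inhibition or plain growth inhibition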
TIM10 inh: growth inhibitors of TIM10 yeast strain. S. cerevisiae TIM10 strain growth, BacTiter-Glo luminescence, 24 h. inhibition, % at 10 µM. AID 463195. 330,000 compounds, 1.4% hits;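 active = inhibition of 40% or more at the single tested concentration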;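 note: wild-type TIM10 isogenic control strain grown at permissive 25 °C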
tim23-1 inh: tim23-1 yeast growth inhibition. AID 463212. 330,000 compounds, 1.3% hits. S. cerevisiae tim23-1 growth, BacTiter-Glo luminescence, 24 h. inhibition, % at 20 µM;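 active = growth inhibition of the mutant yeast at or above 50%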;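 note: temperature-sensitive mutant grown at 25 °C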
tim10-1 inh: growth inhibitors of tim10-1 mutant yeast; S. cerevisiae tim10-1 ts strain growth, BacTiter-Glo, 24 h; inhibition, % at 20 µM; 330,000 compounds, 2.2% hits;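 active = inhibition of at least 40%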;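 note: mutant grown at 25 °C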
PfHsp90 yeast 2: inhibits growth of yeast expressing Plasmodium falciparum Hsp90. inhibition, % at 9.4 µM. 310,000 compounds, 0.32% hits. S. cerevisiae expressing PfHsp90, BacTiter-Glo ATP, 48 h; yeast lacking PDR1 and PDR3 efflux regulators;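 active = every replicate shows inhibition above about 80%, whatever the replicate mean, limit read from the data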
tim10-1 confirm: tim10-1 yeast growth inhibition, confirmed; shares compounds with tim10-1 inh; S. cerevisiae tim10-1 ts strain growth, BacTiter-Glo, 24 h; inhibition, % at 20 µM; 7,400 compounds, 56% hits; AID 463213;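 active = inhibition of yeast growth at or above a set limit in either of two repeat tests at 20 µM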;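 note: tim10-1 mutant grown at permissive 25 °C to find synthetic lethal compounds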
Numbers stand for hits; . = inactive; ? = inconclusive; / = not tested or not shown. Hits are enriched below; roughly 4.7% of the tested compounds scored in any of these assays.

SMILES	EBI2 antag	SKKanGAS inh	TIM10 inh	tim23-1 inh	tim10-1 inh	PfHsp90 yeast 2	tim10-1 confirm
Cc1ccc(C)c(CC(=O)N2CCCCC2c2cc(C(=O)Nc3cccc(C#N)c3)no2)c1 (centres undefined)	.	/	/	/	/	/	/
O=C(OC1CCCCC1=O)c1cc(Cl)ccc1[N+](=O)[O-] (centres undefined)	.	.	.	.	45	.	39
O=C(Cc1ccsc1)Nc1ccc(S(=O)(=O)C(F)F)cc1	.	.	.	.	.	.	/
Oc1c(CN2CCN(c3ccccn3)CC2)cc(Cl)c2cccnc12	.	108	.	.	52	.	.
CC(C)N1C(=O)c2ccccc2NC(=O)C1C(=O)NCc1cccc(C(F)(F)F)c1 (centres undefined)	.	/	/	/	/	/	/
Oc1ccccc1-c1cc(-c2ccco2)[nH]n1	.	.	.	.	.	.	/
CC(C)c1nnc2c(N(C)S(=O)(=O)c3ccccc3)nc3ccccc3n12	.	.	.	.	43	.	.
O=S(=O)(Nc1ccc(-n2cccc2)cc1)c1ccc(Cl)cc1Cl	.	.	.	.	48	.	.
COc1ccc(-c2sc3cc4c(cc3c2C#CC2(N)CCCCC2)OCO4)cc1	.	/	.	.	47.7	.	43.9
CCN(CC)CCOC(=O)c1ccc(NC(=O)CSc2nnc(-c3cccs3)n2CC)cc1	.	/	/	/	/	.	/
CCCc1cc(=O)oc2c(C)c(OCC(=O)Nc3ccc(CN4CCOCC4)cc3)ccc12	.	.	.	.	40.2	.	33.2
COc1ccc(-c2oc(NC(=O)CCl)c(C#N)c2-c2ccc(OC)cc2)cc1	.	?	.	.	.	.	/
COc1ccc(/C(N)=N/OC(=O)c2cccc([N+](=O)[O-])c2)cc1OC	.	.	.	.	42	/	.
CCOC(=O)C1(Cc2ccccc2Cl)CCN(C(=O)CCn2ccnc2C)CC1	.	.	.	.	.	.	/
O=S(=O)(c1ccc(-c2csc(-c3cccnc3)n2)cc1)N1CCCC1	.	.	.	.	44	.	39
Cn1c(=O)c2c(ncn2CC(COCc2ccccc2)OCc2ccccc2)n(C)c1=O (centres undefined)	.	.	.	.	.	.	/
N/C(=N\OC(=O)CSc1ccccc1)c1cccc([N+](=O)[O-])c1	.	.	.	.	42	.	40
COc1ccc(NC(=O)CNc2ccc(C#N)cc2)cc1	.	.	.	.	.	.	/
COc1cccc(-c2cc(C(=O)NCc3ccco3)c3ccccc3n2)c1	.	.	.	.	.	.	/
COC(=O)c1ccsc1NC(=O)CCS(=O)(=O)c1ccccc1	.	.	.	.	41.5	.	.
CCn1c(CC(=O)Nc2ccccc2Cl)nnc1SCC(=O)NC1CCCC1	.	.	.	.	.	.	/
CC(=C/c1ccc(C(C)C)cc1)/C=N/NC(=O)CSc1ccccn1	.	68	.	.	47	.	.
O=C(O)c1ccccc1C(=O)N1N=C2/C(=C/c3cccc([N+](=O)[O-])c3)CCCC2C1c1cccc([N+](=O)[O-])c1 (centres undefined)	.	.	.	.	44	.	.
CN(C(=O)c1cc(COc2ccc(F)c(F)c2)on1)C1CCOC1 (centres undefined)	.	.	.	.	.	.	/
CCNC(=S)Nn1cnc2ccccc21	.	.	.	.	.	.	/
SMILES	EBI2 antag	SKKanGAS inh	TIM10 inh	tim23-1 inh	tim10-1 inh	PfHsp90 yeast 2	tim10-1 confirm
Cc1nc2ccc(Nc3nc4cc(S(=O)(=O)N5CCOCC5)ccc4o3)cc2s1	.	.	.	.	45	.	34
CCCCCCCCCCCCCCCC(=O)OC(CC(=O)O)C[N+](C)(C)C (centres undefined)	.	/	.	.	63.9	108.8	.
O=C1c2ccccc2C(=O)N1CCc1nc2ccccc2c(=O)n1-c1ccccn1	.	.	.	.	49	.	.
O=C(Nc1nc2ccccc2n1CCN1CCOCC1)c1ccccc1	.	.	.	.	.	.	/
COc1cc(N=Nc2ccc(Br)cc2)cc(C=O)c1O	.	/	/	/	/	/	/
COc1ccccc1NC(=O)c1ccc(COc2ccccc2OC)o1	.	.	.	.	41	.	.
C[C@@H]1CN([C@@H](C)CO)C(=O)CCCn2nncc2CO[C@H]1CN(C)C(=O)C1CC1	.	/	/	/	/	/	/
CC(C)C(OC(=O)c1oc2ccccc2c1CSC1CCCCC1)C(=O)NC(N)=O (centres undefined)	/	.	.	.	.	/	/
O=C(CN1c2ccccc2Sc2ccccc21)NNC(=O)Nc1ccc(Cl)cc1	.	.	.	.	.	.	/
Cc1cc(C)n(S(=O)(=O)c2cc(Cl)ccc2Cl)n1	.	.	.	.	40	.	.
O=C(NCCc1cccs1)Nc1nnc([C@H]2C[C@H](O)[C@@H](CO)O2)s1	.	/	/	/	/	/	/
COc1cc(/C=C/c2ccc3cccc(O)c3n2)c(Br)cc1O	.	94	.	.	47	.	46
COc1ccccc1Nc1cc(C)nc(Nc2ccccc2OC)n1	.	/	.	.	40	.	.
O=C(Nc1nnc(C2=COCCO2)o1)c1ccc(Br)cc1	.	101	.	.	42	.	39
O=C(Oc1ccc2c(c1)O/C(=C\c1ccncc1)C2=O)c1ccccc1	.	.	.	.	41.8	.	.
O=C(C[n+]1cc(Br)cc2ccccc21)c1ccc(Br)cc1	.	.	.	.	.	.	/
O=C(NCCCc1ccccc1)c1cc([N+](=O)[O-])ccc1Cl	.	.	.	.	41	.	.
CCN(CC)C(=O)c1sc(NC(=O)c2cccs2)c(C#N)c1C	.	.	.	.	43.8	.	.
O=C(CCNc1ccc(Cc2ccncc2)cc1)c1cccc([N+](=O)[O-])c1	.	.	.	.	43	.	34
O=C(COC(=O)c1cc(Cl)ccc1[N+](=O)[O-])NC1CC1	.	/	.	.	.	.	/
COc1cc(C(=O)Nc2ccc(Nc3ccccc3)cc2)cc(OC)c1OC	.	.	.	.	43	.	42
C=CCN1c2ccccc2C(=O)CS1(=O)=O	.	/	.	.	.	.	/
CCc1cccc(NS(=O)(=O)c2c(C)[nH]c(=O)[nH]c2=O)c1	.	.	.	.	.	.	/
O=C1NCCc2c1[nH]c1c(Cl)ccc(Cl)c21	.	.	.	.	42	.	36
COc1cccc(N=Nc2ccc3ccccc3c2O)c1	.	.	.	.	46	.	31
CCOC(=O)CSc1nc(C2CC2)nc2ccccc12	.	.	.	.	40.2	.	.
Cc1ccc(OC(=O)C2CSC3(C)CCC(=O)N23)c(Br)c1 (centres undefined)	.	.	.	.	49	.	.
CC12CCC(C(=O)NCCCN3CCOCC3)(OC1=O)C2(C)C (centres undefined)	.	.	.	.	.	.	/
FC(F)(F)c1nnc2c(Sc3ccccn3)nc3ccccc3n12	.	.	.	.	55	/	35
